Laboratory results taken from the supplement of paper PMC6897291.
Structures can show the parent of a compound that is named as a salt.

Legend:
[1] = system: U-2932; test: growth inhibition by drug alone (1 - RLU/untreated control) (fraction); higher = stronger inhibition; settings: 177Lu-lilotomab satetraxetan 0 ug/ml
In short: (§1)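 RIVA or U-2932 cells were left untreated or pretreated for 18 h with a radiolabelled anti-CD37 antibody conjugate (~600 MBq/mg) at 0.5 µg/ml for RIVA or 1 µg/ml for U-2932. The cells were then washed and seeded at 3,000 cells/well on plates pre-printed with the Selleck Cambridge Cancer Compound library, dosed at 10/100 nM for RIVA and 10/1,000 nM for U-2932. From day 3, RealTime-Glo luminescence was read daily after 1 h at 37°C. Growth inhibition was taken as one minus RLU over the mean of the untreated no-drug wells, of which there were 48 per plate.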

[2] = system: RIVA; test: as above; settings: 177Lu-lilotomab satetraxetan 0 ug/ml
In short: as §1

[3] = system: U-2932; test: growth inhibition by drug plus 177Lu-lilotomab satetraxetan (1 - RLU/untreated control) (fraction); higher = stronger inhibition; settings: 177Lu-lilotomab satetraxetan 1 ug/ml
In short: as §1

[4] = system: RIVA; test: as above; settings: 177Lu-lilotomab satetraxetan 0.5 ug/ml
In short: as §1

| Structure (SMILES) | growth inhibition by drug alone ([1]; 10 nM, time (day): 3) | growth inhibition by drug alone ([1]; 10 nM, time (day): 4) | growth inhibition by drug alone ([1]; 10 nM, time (day): 5) | growth inhibition by drug alone ([1]; 10 nM, time (day): 6) | growth inhibition by drug alone ([1]; 1000 nM, time (day): 3) | growth inhibition by drug alone ([1]; 1000 nM, time (day): 4) | growth inhibition by drug alone ([1]; 1000 nM, time (day): 5) | growth inhibition by drug alone ([1]; 1000 nM, time (day): 6) | growth inhibition by drug alone ([2]; 10 nM, time (day): 3) | growth inhibition by drug alone ([2]; 10 nM, time (day): 4) | growth inhibition by drug alone ([2]; 10 nM, time (day): 5) | growth inhibition by drug alone ([2]; 10 nM, time (day): 6) | growth inhibition by drug alone ([2]; 100 nM, time (day): 3) | growth inhibition by drug alone ([2]; 100 nM, time (day): 4) | growth inhibition by drug alone ([2]; 100 nM, time (day): 5) | growth inhibition by drug alone ([2]; 100 nM, time (day): 6) | growth inhibition by drug plus 177Lu-lilotomab satetraxetan ([3]; 10 nM, time (day): 3) | growth inhibition by drug plus 177Lu-lilotomab satetraxetan ([3]; 10 nM, time (day): 4) | growth inhibition by drug plus 177Lu-lilotomab satetraxetan ([3]; 10 nM, time (day): 5) | growth inhibition by drug plus 177Lu-lilotomab satetraxetan ([3]; 10 nM, time (day): 6) | growth inhibition by drug plus 177Lu-lilotomab satetraxetan ([3]; 1000 nM, time (day): 3) | growth inhibition by drug plus 177Lu-lilotomab satetraxetan ([3]; 1000 nM, time (day): 4) | growth inhibition by drug plus 177Lu-lilotomab satetraxetan ([3]; 1000 nM, time (day): 5) | growth inhibition by drug plus 177Lu-lilotomab satetraxetan ([3]; 1000 nM, time (day): 6) | growth inhibition by drug plus 177Lu-lilotomab satetraxetan ([4]; 10 nM, time (day): 3) | growth inhibition by drug plus 177Lu-lilotomab satetraxetan ([4]; 10 nM, time (day): 4) | growth inhibition by drug plus 177Lu-lilotomab satetraxetan ([4]; 10 nM, time (day): 5) | growth inhibition by drug plus 177Lu-lilotomab satetraxetan ([4]; 10 nM, time (day): 6) | growth inhibition by drug plus 177Lu-lilotomab satetraxetan ([4]; 100 nM, time (day): 3) | growth inhibition by drug plus 177Lu-lilotomab satetraxetan ([4]; 100 nM, time (day): 4) | growth inhibition by drug plus 177Lu-lilotomab satetraxetan ([4]; 100 nM, time (day): 5) | growth inhibition by drug plus 177Lu-lilotomab satetraxetan ([4]; 100 nM, time (day): 6) |
| --- | --- | --- | --- | --- | --- | --- | --- | --- | --- | --- | --- | --- | --- | --- | --- | --- | --- | --- | --- | --- | --- | --- | --- | --- | --- | --- | --- | --- | --- | --- | --- | --- |
| CN(c1ncccc1CNc1nc(Nc2ccc3c(c2)CC(=O)N3)ncc1C(F)(F)F)S(C)(=O)=O | 0.161 | 0.0909 | 0.0358 | -0.183 | 0.299 | 0.457 | 0.571 | 0.694 | -0.0233 | 0.0431 | -0.0513 | -0.296 | -0.0725 | 0.0108 | 0.00901 | -0.0367 | 0.066 | 0.111 | 0.2 | 0.224 | 0.23 | 0.336 | 0.426 | 0.546 | 0.592 | 0.636 | 0.671 | 0.663 | 0.458 | 0.565 | 0.566 | 0.569 |
| O=C1c2ccccc2C(=O)c2c(NCCc3ccc(O)cc3)ccc(NCCc3ccc(O)cc3)c21 | -0.0815 | -0.112 | -0.157 | -0.425 | -0.127 | -0.129 | -0.138 | -0.403 | -0.237 | -0.358 | -0.539 | -0.808 | -0.77 | -0.807 | -0.893 | -1.08 | -0.127 | -0.0794 | -0.054 | -0.0701 | -0.11 | -0.0952 | -0.0582 | 0.044 | 0.317 | 0.429 | 0.456 | 0.479 | 0.329 | 0.437 | 0.433 | 0.44 |
| CCCCCOC(=O)Nc1nc(=O)n([C@@H]2O[C@H](C)[C@@H](O)[C@H]2O)cc1F [Capecitabine (Xeloda)] | -0.0672 | -0.0894 | -0.0926 | -0.0992 | -0.0819 | -0.0438 | -0.0714 | 0.0681 | -0.345 | -0.321 | -0.354 | -0.36 | -0.381 | -0.792 | -0.367 | -0.436 | -0.101 | -0.0507 | 0.0153 | 0.0328 | -0.139 | -0.0798 | -0.0339 | 0.114 | 0.468 | 0.533 | 0.549 | 0.549 | 0.378 | 0.466 | 0.465 | 0.483 |
| CC(=O)O[C@]1(C(C)=O)CC[C@H]2[C@@H]3C[C@H](C)C4=CC(=O)CC[C@]4(C)[C@H]3CC[C@@]21C [Medroxyprogesterone acetate] | 0.141 | 0.111 | 0.0166 | -0.207 | 0.107 | 0.162 | 0.15 | 0.056 | -0.0698 | -0.099 | -0.346 | -0.679 | -0.507 | -0.273 | -0.35 | -0.619 | 0.0781 | 0.0764 | 0.144 | 0.108 | 0.102 | 0.176 | 0.224 | 0.336 | 0.422 | 0.555 | 0.543 | 0.565 | 0.235 | 0.389 | 0.409 | 0.427 |
| CCN(CC)C(=S)SSC(=S)N(CC)CC [Disulfiram (Antabuse)] | 0.0412 | 0.0424 | -0.018 | -0.236 | 0.981 | 0.982 | 0.981 | 0.981 | -0.0278 | -0.1 | -0.147 | -0.282 | -0.227 | -0.194 | -0.203 | -0.423 | 0.000112 | 0.0295 | 0.0516 | 0.0837 | 0.981 | 0.983 | 0.982 | 0.983 | 0.402 | 0.529 | 0.548 | 0.549 | 0.209 | 0.379 | 0.394 | 0.386 |
| C[N+](C)([O-])CCNc1ccc(NCC[N+](C)(C)[O-])c2c1C(=O)c1c(O)ccc(O)c1C2=O [Banoxantrone dihydrochloride] | -0.0281 | -0.0255 | -0.149 | -0.168 | -0.0598 | -0.0493 | -0.082 | -0.106 | -0.171 | -0.248 | -0.397 | -0.545 | -0.338 | -0.41 | -0.557 | -0.705 | -0.00903 | 0.0168 | 0.0134 | -0.00428 | 0.0744 | 0.142 | 0.219 | 0.381 | 0.391 | 0.472 | 0.484 | 0.498 | 0.446 | 0.551 | 0.571 | 0.588 |
| C[C@]12CCC(=O)C=C1CC[C@@H]1[C@@H]2[C@@H](O)C[C@@]2(C)[C@H]1CC[C@]2(O)C(=O)CO [Hydrocortisone (Cortisol)] | 0.112 | 0.0854 | 0.0156 | -0.0358 | 0.303 | 0.304 | 0.221 | 0.167 | -0.0911 | -0.0297 | -0.194 | -0.593 | -0.515 | -0.297 | -0.373 | -0.697 | 0.0227 | 0.0897 | 0.119 | 0.139 | 0.281 | 0.288 | 0.293 | 0.362 | 0.519 | 0.578 | 0.597 | 0.608 | 0.101 | 0.303 |  |  |
